Source: PubChem BioAssay
Sampled rows, rich in hits. Any-hit rate of the full collection: about 27%.
PTK2B oligo ant – Pyk2 (human) oligomerization antagonism; Q14289; Q293 cells, Pyk2 FERM NanoBiT luminescence; hits give low values; z-score (the deposit names both 25 µM and 10 µM); hit rate 0.83% among 99,000;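 active = Z-score of -3 or lower, scaled per plate to the spread of control and sample wells; inactive = z-score above -3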;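 note: negative z-score means lost luminescence so less FERM oligomerization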
CYP2C19 inh – human CYP2C19 inhibition; P33261; CYP2C19 Supersomes, luciferin-H EGE luminescence, 30 min; inhibition, % at 5 µM; hit rate 21% among 96,000;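 active = CYP2C19 inhibition above a set limit at 5 µM in the primary screen, cut at about 50% in these data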;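 note: plate controls were negative control wells for no effect and 2.5 mM tranylcypromine positive control for full effect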
Target sequence (P33261 whole entry, looked up): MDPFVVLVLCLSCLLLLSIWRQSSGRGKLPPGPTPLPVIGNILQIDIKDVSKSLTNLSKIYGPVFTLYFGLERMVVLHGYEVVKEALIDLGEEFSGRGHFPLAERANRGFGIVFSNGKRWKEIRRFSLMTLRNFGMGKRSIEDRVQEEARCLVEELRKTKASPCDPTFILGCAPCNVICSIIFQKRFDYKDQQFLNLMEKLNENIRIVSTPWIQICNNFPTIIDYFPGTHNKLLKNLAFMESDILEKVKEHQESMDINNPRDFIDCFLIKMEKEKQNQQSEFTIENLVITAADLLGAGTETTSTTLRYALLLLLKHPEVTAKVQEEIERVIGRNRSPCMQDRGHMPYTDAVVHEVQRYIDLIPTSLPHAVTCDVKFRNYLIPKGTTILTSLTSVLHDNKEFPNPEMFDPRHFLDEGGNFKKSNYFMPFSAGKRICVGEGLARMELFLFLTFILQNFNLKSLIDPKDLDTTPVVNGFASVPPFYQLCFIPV
Cav32 inh – inhibitors of human Cav3.2 T-type calcium channel; Cav3.2-expressing cells, Fluo-4 calcium fluorescence FDSS; hits give low values; O95180; B-score at 10 µM; hit rate 4% among 100,000;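 active = single-dose well whose peak fluorescence ratio is a statistical outlier from its plate by either plate-standardised score or position-corrected B-score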
CYP2C19 act – cytochrome P450 2C19 (human) activation | 96,000 tested, under 10 active | AID 1025 | recombinant CYP2C19, luciferin-H EGE luminescence; hits give high values; 0 = fully inhibited enzyme, 1 = untreated enzyme | activation factor at 5 µM;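 active = activation factor of at least 2 at 5 µM in the primary screen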;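 note: 0 = wells with 2.5 mM tranylcypromine and 1 = vehicle-only wells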
CYP2C9 activ – CYP2C9 (human) activation. P11712. recombinant CYP2C9, luciferin-H conversion, luminescence; hits give high values; factor 1 = untreated enzyme, 0 = blocked. activation factor at 5 µM. hit rate 1.4% among 96,000;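 active = activation factor of 2 or more for CYP2C9 at a 5 µM dose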;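 note: 0 = sulfaphenazole-blocked wells and 1 = vehicle-only wells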
CYP2C9 inh – blocks human cytochrome P450 2C9; P11712; CYP2C9 Supersomes, luciferin-H conversion, luminescence; inhibition, % at 5 µM; hit rate 20% among 96,000;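 active = blocking of liver enzyme CYP2C9 beyond about 50% at 5 µM, limit read from the data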
* = called active by the depositor; nt = no result given.

SMILES	PTK2B oligo ant	CYP2C19 inh	Cav32 inh	CYP2C19 act	CYP2C9 activ	CYP2C9 inh
CC(=O)C[C@H]1c2cc(F)ccc2S(=O)(=O)N1c1ccc(N(C)C)cc1	nt	nt	-0.31	nt	nt	nt
COc1ccccc1N1C(=O)c2cccc3c(C(=O)O)ccc(c23)C1=O	0.53	6	-0.62	0.9	1.1	-5
CCOc1ccc(Nc2c3c(nc4ncnn24)CC(C)CC3)cc1 (stereo not drawn)	-0.95	52*	-0.14	0.5	0.6	37
COc1ccc(Nc2ncnc3ccccc23)c(OC)c1	-0.64	nt	0.078	nt	nt	nt
Cc1cc(C)c(C(=O)COC(=O)[C@H](C)Nc2ccc(C(F)(F)F)cc2[N+](=O)[O-])c(C)c1	1.8	79*	-4.4*	0.2	0.1	90*
CC1Cc2ccccc2N1C(=O)COC(=O)CNC(=O)c1ccc(Br)o1 (stereo not drawn)	0.53	66*	-1.4	0.3	0.5	51*
C=C(c1ccc(OC)cc1)c1ccc(OC)cc1	nt	-14	nt	1.1	0.6	36
CCOc1ccc(NCc2nnc(SCc3ccccc3Cl)n2-c2ccccc2)cc1	-0.37	46	-4.2*	0.5	0.6	38
O=C(NC1CC2CCCC(C1)N2C(=O)Nc1ccccc1)c1ccncc1 (stereo not drawn)	0.25	92*	0.018	0.1	0.6	40
CCC(=O)Nc1sc2c(c1C#N)CCCCC2	-0.43	24	-1.2	0.8	1	3
CN(c1ccc(Cl)cc1)c1cc(=O)n(C)c2ccccc12	-1.3	100*	-3.4	0	0	97*
Cc1cccc(NC(=O)C2CCCN2C(=O)Oc2ccccc2)c1C (stereo not drawn)	0.44	nt	-0.42	nt	nt	nt
CCOC(=O)c1c(N)n(C2CC(C)(C)NC(C)(C)C2)c2nc3ccccc3nc12	0.5	-1	-0.32	1	0.9	8
O=C1CC(N2CCCc3ccccc32)C(=O)N1c1ccccc1 (stereo not drawn)	0.36	16	0.39	0.8	1	-1
Cc1oc(-c2ccccc2)cc1C(=O)Nc1ccc(N(C)C)cc1	-0.3	-7	0.02	1.1	1	1
Cc1ccc2c(CC(=O)NCc3ccco3)coc2c1C	0.24	99*	-9.4*	0	1.5	-54
Cc1ccc(CNC(=O)Cc2cccs2)cc1	0.12	90*	0.59	0.1	1	-4
CC(C)(C)n1nnnc1C(c1cccnc1)N1CCN(c2ccccc2)CC1 (stereo not drawn)	-1	59*	0.62	0.4	0.8	19
COc1ccc(N(C)S(=O)(=O)c2cccc(C(=O)NC3=NCCS3)c2)cc1	0.54	44	0.054	0.6	0.4	64*
Cc1cccc(S(=O)(=O)c2c(N)n(-c3ccccc3)c3nc4ccccc4nc23)c1	0.9	nt	nt	nt	nt	nt
Cc1nnc(C)n1N1C(=O)c2cccc3cccc(c23)C1=O	1.7	62*	nt	0.4	0.2	81*
O=C(Nc1ccc(Br)cc1F)C1CCN(c2nnc(-n3cccc3)s2)CC1	nt	-5	-0.42	1.1	1	0
COc1ccc(C(=O)COC(=O)[C@H](C)Nc2ccc(C(F)(F)F)cc2[N+](=O)[O-])cc1	0.46	29	-1	0.7	0.2	75*
O=C(NCc1ccco1)C1CCN(C(=O)c2cc3sccc3n2Cc2ccc(F)cc2)CC1	-0.89	86*	-1.7	0.1	0	98*
O=C(CSc1nccn1-c1cccc(Cl)c1)NC1CCCC1	-0.47	84*	0.15	0.2	0.3	67*
SMILES	PTK2B oligo ant	CYP2C19 inh	Cav32 inh	CYP2C19 act	CYP2C9 activ	CYP2C9 inh
Cc1ccccc1-n1c(SCc2c(C)noc2C)nnc1-c1c[nH]c2ccccc12	-3.5*	4	0.023	1	0.9	8
Cc1cc(N/C=C/C(=O)c2cccc3ccccc23)no1	-0.26	57*	-1.7	0.4	1.3	-33
CNc1sc(C(=O)c2ccccc2F)c(N)c1-c1nc2ccccc2s1	-0.08	89*	-0.97	0.1	0.2	84*
CCOC(=O)C1=C(C)NC2=C(C(=O)CC(c3ccc(OC)c(OC)c3)C2)C1c1ccc(C)o1 (stereo not drawn)	-0.28	19	nt	0.8	0.4	59*
COCc1cc(C)nc(OCC(=O)N/N=C/c2cc(C)n(-c3c(C)cccc3C)c2C)c1C#N	-0.05	28	-4.4*	0.7	0.2	83*
COC(=O)c1ccc(NC(=O)CSc2ccccn2)cc1	-0.15	82*	-0.12	0.2	0.5	54*
Cc1ccc(S(=O)(=O)N[C@H](C(=O)N2CCC(C(=O)NCC(=O)O)CC2)C(C)C)cc1	0.87	9	0.031	0.9	0.8	23
O=C(CSc1ccccn1)c1ccc(F)cc1	0.34	41	-0.27	0.6	1	3
C/C(=N\OC(=O)c1ccc(F)cc1)c1nccs1	0.59	10	-0.91	0.9	0.6	44
Cc1cc(Br)c2[nH]c3c(c2c1)CCCC3=O	-1	13	-0.52	0.9	1.4	-35
CN(C)c1ccc(C(=O)C(O)c2ccc(C(C)(C)C)cc2)cc1 (stereo not drawn)	-1.3	45	0.3	0.6	0.9	13
O=C(CCNC(=O)c1ccccc1)OCN1C(=O)c2ccccc2C1=O	-0.25	-1	0.097	1	1.1	-5
CC1(C)Cc2c(c(N3CCOCC3)nc3sc(C#N)c(N)c23)CS1	0.23	-13	1.1	1.1	1	-2
CCOC(=O)C1=C(CSc2nc(CC)c(C)cc2C#N)OC(N)=C(C#N)C1c1ccc(OC)cc1 (stereo not drawn)	-1.1	nt	-8.4*	nt	nt	nt
COC(=O)c1sc(S(=O)(=O)Nc2ccc3cn[nH]c3c2)c(C(=O)OC)c1C	-0.44	52*	-0.61	0.5	0.1	92*
Cc1cc(C)cc(NC(=S)NCc2cccn2C)c1	0.34	14	0.58	0.9	2.1*	-110
CCC(C)NC(=O)c1ccccc1NS(=O)(=O)c1ccc(OC)c(OC)c1 (stereo not drawn)	-0.16	80*	0.023	0.2	1.4	-35
CCOc1cc(NC(=O)CC(C)C)c(OCC)cc1NC(=O)CCn1nnc2ccccc21	0.31	-2	0.28	1	1	2
Cc1cccc(NC(=O)C(NS(=O)(=O)c2ccc3c(c2)CCC(=O)N3)c2ccccc2)n1 (stereo not drawn)	1.1	8	-0.76	0.9	0.6	39
CSc1ccccc1C(=O)Nc1ccc(C)c(C)c1	0.44	25	0.082	0.8	1.4	-40
COc1ccc(/C=C(/C(=O)Nc2ccccc2C(=O)N2CCCC2)c2ccccc2)cc1	-1.7	40	-2.5	0.6	0.9	6
CC(=O)Nc1ccccc1Nc1nc(NCCO)nc(N2CCCC2)n1	nt	nt	0.74	nt	nt	nt
CN=c1scc(C)n1/N=C/c1ccc(O)cc1O	0.66	13	0.76	0.9	1.3	-33
OC1CN=C2C=CC=CN2C1 (stereo not drawn)	-1.2	-3	-7.4*	1	0.9	8
Cc1ccc(S(=O)(=O)C(C#N)c2nc3ccccc3nc2OC(C)C)cc1 (stereo not drawn)	-0.01	1	-0.28	1	0.7	27
O=C(O)CC(Cc1ccc(Br)cc1)C(=O)O (stereo not drawn)	1.2	-4	-0.48	1	0.9	9
O=C1CC(N2CCN(Cc3ccccc3)CC2)C(=O)N1CCc1ccccc1 (stereo not drawn)	0.24	-5	0.24	1	1	-4
